Measured values taken from PubChem BioAssay AID2685 (National Center for Advancing Translational Sciences (NCATS), 2010).
Screen size: about 320,000 compounds; about 2,100 (0.66%) were called active. Inconclusive results (about 53%) are left out. Calls come from the whole dose curve; as a rule, active = well fitted inhibition curve with a large enough effect in the signal ratio, with a control signal flat (not every such curve was filed as active); inconclusive = small, poorly fitted or top-dose-only effect, or effect the other way, or a change in a side signal; inactive = flat fitted curve, though single readings scatter; the % refers to the signal ratio. Many of the other results were omitted from the sample, so actives are more common in it than they were.

test: qHTS Assay for Lipid Storage Modulators in Drosophila S3 Cells; conditions: BODIPY lipid droplet fluorescence, 18-24 h, cells fed with added oleic acid; cell number change: measured here: cell count max response; series mostly up to 46.1 µM; lipid storage change, negative = inhibition: at the top concentration;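 for cell number change: cells counted by Cell Tracker Red CMTPX staining in the red channel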; for lipid storage change, negative = inhibition: % is set by controls: 0 for no effect and ±100 for the full control effect
Method in brief: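 Laser-scanning cytometry quantifies lipid droplet accumulation (500–530 nm total intensity; droplet/cell object ratio) in oleic acid-fed (400 uM added) Drosophila S3 cells treated with a concentration series. 20 uM Triacsin C defined 100% inhibition.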
Potency is the fitted concentration of half-maximal effect.

| Compound | outcome | lipid storage change, negative = inhibition | cell number change [%] | Potency |
| --- | --- | --- | --- | --- |
| O=C(Cc1ccccc1)NN1C(=O)C2C3C=CC([C@@H]2C1=O)C31CC1 (stereo not given in full) |  | -2.59% (inactive) | -3.77 |  |
| COCCn1nnnc1SCC(=O)N1CCCCC1 |  | 0.19% (inactive) | 6.22 |  |
| Cc1ccccc1-n1c(SCC(=O)O)nc2sc3c(c2c1=O)CCCC3 |  | 3.4% (inactive) |  |  |
| Cc1cc(NC(=O)COC(=O)CCC(=O)c2ccc(F)cc2)no1 |  | -10.1% (inactive) | 5.31 |  |
| Cc1ccc(C2=NNC(C(O)C(O)C(O)C(O)CO)S2)cc1 (stereo not given) |  |  | -6.96 | 23.1 µM (active) |
| CC(NC(=O)c1ccco1)c1nc(-c2ccc(Cl)cc2)no1 (stereo not given) | inactive |  |  |  |
| CCCC(C(=O)NC1CCCC1)N(C(=O)c1snc(C(N)=O)c1N)c1ccc(F)cc1 (stereo not given) |  | 23.9% (inactive) | -10.5 |  |
| Cc1cc(NC(=O)Cn2nc3c(cc2=O)CCCC3)ccc1Br | inactive |  | 19.1 |  |
| Cc1c(C)c2ccc(OC(C)C(=O)N3C[C@H]4C[C@@H](C3)c3cccc(=O)n3C4)c(C)c2oc1=O (stereo not given in full) |  | -2.98% (inactive) | 10.4 |  |
| CC(Oc1cccc(Cl)c1)C(=O)Nc1ccccc1N1CCCCC1 (stereo not given) |  | -4.15% (inactive) | 7.85 |  |
| COc1c(Br)cc2c(C)c(C(=O)O)oc2c1Br | inactive |  | 24.7 |  |
| COCCCNC(=O)CC(NS(=O)(=O)c1ccc(C)cc1)c1ccco1 (stereo not given) |  | -3.27% (inactive) | 0.789 |  |
| CCCCSCCCNC(=S)Nc1ccccc1C |  | 3.97% (inactive) | -6.21 |  |
| COc1cccc(Oc2cc(Cl)nc(N)n2)c1 |  | 0.532% (inactive) | -10.3 |  |
| O=C1CCCN1CCC12CC3CC(CC(C3)C1)C2 |  | 6.49% (inactive) | -8.85 |  |
| CS(=O)(=O)NCCCNc1ccc(C(F)(F)F)cc1[N+](=O)[O-] | inactive |  | 2.05 |  |
| O=S(=O)(c1ccc(-c2ccccc2)cc1)N1CCCCC1 | inactive |  | 14.2 |  |
| COc1ccccc1CNC(=O)C(C)n1nc(C)c2c(C)n(-c3ccccc3)nc2c1=O (stereo not given) |  |  | -4.13 | 5.8 µM (active) |
| N#C/C(=C\c1cccnc1)C(=O)Nc1ccccc1 |  | 16% (inactive) | -2.7 |  |
| COc1ccccc1CNC(=O)COC(=O)c1ccc(C)s1 |  |  | 8.78 | 8.2 µM (active) |
| COC(=O)CNC(=O)C12CC3(C)CC(C)(CC(C)(C3)C1)C2 |  | -1.63% (inactive) | -2.27 |  |
| COc1cccc(CNC(=O)CCCNS(=O)(=O)c2cccs2)c1 |  | -4.23% (inactive) | -2.45 |  |
| O=C(COC(=O)Cn1cnc2ccccc21)Nc1cccc(S(=O)(=O)N2CCOCC2)c1 |  | -9.22% (inactive) | -0.979 |  |
| CCC(c1nnnn1Cc1ccco1)N1CCN(C(=O)c2ccco2)CC1 (stereo not given) | inactive |  | 0.561 |  |

| Compound | outcome | lipid storage change, negative = inhibition | cell number change [%] | Potency |
| --- | --- | --- | --- | --- |
| CSc1ccc(-c2nc(CSCC(=O)NCCCN3CCOCC3)c(C)o2)cc1 | inactive |  | -0.666 |  |
| COc1ccc2[nH]cc(CCNS(=O)(=O)c3ccc(F)cc3)c2c1 |  | -4.21% (inactive) | -14.3 |  |
| O=[N+]([O-])c1cccc(/C=N/Nc2nc(NCc3ccccc3)nc(N3CCOCC3)n2)c1O |  | -7.86% (inactive) | 0.539 |  |
| Cc1ccc(C(O)P(=O)(OC2CCCCC2)OC2CCCCC2)cc1 (stereo not given) |  | -12.5% (inactive) | 22.2 |  |
| COc1ccc(S(=O)Cc2ccc(C(=O)NC3CC3)o2)cc1 (stereo not given) |  | 12% (inactive) | 13.8 |  |
| CC(C)(C)c1cc(C(=O)NNc2cc(C(F)(F)F)ccc2Cl)n(Cc2ccccc2)n1 |  |  | -27.1 | 25.9 µM (active) |
| COc1cccc(C(=O)Nc2cccc(-c3ccccc3)c2)c1 |  |  | 5.29 | 1.46 µM (active) |
| COc1ccc(-c2cc(=O)c(C(=O)c3ccc(C)cc3)n[nH]2)cc1 |  | 2.45% (inactive) | 14 |  |
| CC(C)CCNC(=O)CCc1nnc(COc2ccccc2)o1 | inactive |  | 3.37 |  |
| O=C(Cn1c(-c2ccccc2)c[n+]2ccsc12)c1ccc(Br)cc1 |  | 21.2% (inactive) |  |  |
| COC(=O)c1cc(OC)c(OC)cc1NCC(=O)Nc1ccc(C)cc1 |  | 4.61% (inactive) | -5.98 |  |
| CCOc1ccc(C(=O)NC(C(=O)NCC(c2cccs2)N(C)C)C(C)C)cc1 (stereo not given) |  | 16.5% (inactive) | -5.63 |  |
| COc1ccccc1CNC(=O)C(=O)NCCC1CCCCN1S(=O)(=O)c1ccc(C)cc1 (stereo not given) |  | 26.8% (inactive) | 18.8 |  |
| O=C(NCCCN1CCOCC1)C(=O)NCCc1ccccc1 | inactive |  | -0.52 |  |
| Cc1ccc(S(=O)(=O)CC(=O)N2CCCC2)cc1 |  | 0.497% (inactive) | -4.5 |  |
| CCc1ccccc1NC(=O)CN(c1ccc(OC)cc1OC)S(=O)(=O)c1ccccc1 |  |  | -14.4 | 2.91 µM (active) |
| COc1ccc(CCNC(=O)Cn2cnc3c(nnn3Cc3ccc(C)cc3)c2=O)cc1OC |  | 5.48% (inactive) | -15.1 |  |
| CC1=CC(C)(C)N(C(=O)CSc2nnc(N)s2)c2cc(C)c(C)cc21 |  | 9.13% (inactive) | 6.05 |  |
| Cc1cc2cc(CN(Cc3cccs3)S(=O)(=O)c3ccc4c(c3)OCCO4)c(=O)[nH]c2cc1C |  | 19.7% (inactive) | 5.28 |  |
| CN(CC1CCCO1)S(=O)(=O)c1ccc(C(=O)Nc2ccc3c(c2)OCO3)cc1 (stereo not given) |  | 11.3% (inactive) | 16.6 |  |
| CCCn1c(SCCN2CCOCC2)nc2c1c(=O)n(C)c(=O)n2C | inactive |  |  |  |
| Cc1c(C(=O)n2cnc3ccccc32)cccc1[N+](=O)[O-] | inactive |  | 23.4 |  |
| O=Cc1cccn1-c1sc2c(c1C(=O)O)CCCC2 |  | 0.304% (inactive) | -5.54 |  |
| Cc1cccc(C)c1NC(=S)NN1CCN(C)CC1 |  |  | -31.3 | 23.1 µM (active) |

| Compound | outcome | lipid storage change, negative = inhibition | cell number change [%] | Potency |
| --- | --- | --- | --- | --- |
| Cc1ccc2[nH]c(=O)c(CN(CC3CCCO3)C(=S)Nc3ccccc3)cc2c1 (stereo not given) |  | 13.6% (inactive) | -9.29 |  |
| COc1ccccc1CC(=O)NCCc1c[nH]c2ccccc12 |  |  | 10.3 | 0.231 µM (active) |
| Cc1cc(C)n2nc(C(=O)Nc3cccc(S(=O)(=O)N(C)c4ccccc4)c3)nc2n1 |  |  | -15.3 | 11.6 µM (active) |
| COC(=O)c1ccc(CN2CCC(CO)(Cc3cccc(OC)c3)CC2)cc1 |  | 12.4% (inactive) | 1.63 |  |
| Cc1nnc(-c2ccc(Oc3ccc(Br)cc3)c([N+](=O)[O-])c2)o1 |  | 5.02% (inactive) | 2.33 |  |
| O=C(CN1C(=O)/C(=C/c2ccccc2)SC1=S)NC1CCS(=O)(=O)C1 (stereo not given) |  | -13.4% (inactive) |  |  |
| CCc1nnc(NC(=O)C2CCN(S(=O)(=O)Cc3ccccc3)CC2)s1 |  | -3.51% (inactive) | -9.95 |  |
| COC(=O)[C@@H](NC(=O)NC1CCCCC1C)C(C)C (stereo not given in full) |  | 11.5% (inactive) | 5.72 |  |
| CCN(Cc1ccccc1)c1ccc(/C=N/NC(=S)NC(C)C)cc1 |  | -15.2% (inactive) | -13 |  |
| O=C(NC1CC1)C1CCN(C(=O)c2ccccc2Cl)CC1 | inactive |  |  |  |
| CSc1nsc(SCC(=O)Nc2ccc(Cl)c(C(=O)O)c2)n1 |  |  | 6.94 | 1.46 µM (active) |
| CCOC(=O)N1CCN(C(=O)c2ccc3c(=O)n(CCc4ccc(OC)c(OC)c4)c(=O)[nH]c3c2)CC1 |  |  | 12.7 | 1.3 µM (active) |
| CCc1ccc(CN(C)C(=O)c2cc(=O)c3ccccc3o2)cc1 | inactive |  |  |  |
| Cn1nnnc1SCCNCc1ccccc1OCc1ccccc1 |  | -2.39% (inactive) | 16.4 |  |
| Cc1ccc(N2C(=O)C3C4C=CC(CC4)C3C2=O)c([N+](=O)[O-])c1 (stereo not given) |  | 6.13% (inactive) |  |  |
| Cc1nc(C(C)NC(=O)CCc2nnc(-c3ccsc3)o2)cs1 (stereo not given) |  | 11.3% (inactive) | -5.47 |  |
| CNC(=O)N(C1=NCCCCC1)c1ccc(Br)cc1 | inactive |  | -6.67 |  |
| Cn1c(Cn2c3ccccc3c3ccccc32)n[nH]c1=S |  | 2.12% (inactive) | -6.36 |  |
| O=C(Nc1ncc(Cc2cccc(C(F)(F)F)c2)s1)C1CCCO1 (stereo not given) |  | -2.84% (inactive) | -4.39 |  |
| COc1ccc(OC)c(NC(=O)c2cc3n(n2)C(C(F)(F)F)CC(c2ccc4c(c2)OCO4)N3)c1 (stereo not given) | inactive |  | 16.6 |  |
| COc1cc(OC)cc(C(=O)NCC(=O)OCC(=O)NC(C)(C)C)c1 |  | -3.37% (inactive) | 16.7 |  |
| CCN(CC)CCCNC(=O)CSc1nc(-c2ccc(F)cc2)cc(C(F)(F)F)n1 | inactive |  | 4.94 |  |
| COc1cccc(C2=NOC(C(=O)Nc3cccnc3Cl)C2)c1 (stereo not given) | inactive |  | 3.11 |  |
| Cc1ccc(OCCn2cc(C(=O)O)c3ccccc32)cc1 |  | -6.41% (inactive) | 6.58 |  |

| Compound | outcome | lipid storage change, negative = inhibition | cell number change [%] | Potency |
| --- | --- | --- | --- | --- |
| O=C(O)c1cccc(-c2ccc(/C=C3/SC(=Nc4ccccc4)N(Cc4cccnc4)C3=O)o2)c1 |  | 6.57% (inactive) | -5.87 |  |
| COc1cccc(NS(=O)(=O)CC23CCC(CC2=O)C3(C)C)c1 (stereo not given) |  |  | -15 | 3.66 µM (active) |
| COc1ccc(CNC(C)C23CC4CC(CC(C4)C2)C3)c(OC)c1OC (stereo not given) |  | -4.64% (inactive) | 0.296 |  |
| COC(=O)c1ccc(OC(=O)c2ccccn2)cc1 |  | -5.28% (inactive) | 10.3 |  |
| CC1=N/C(=C/c2cccnc2)C(=O)O1 |  | 0.341% (inactive) | -0.0715 |  |
| O=C(CCN1C(=O)/C(=C/c2cccs2)SC1=S)Nc1ccccc1O |  |  | 13.5 | 3.66 µM (active) |
| CCc1ccc(S(=O)(=O)N(C(=O)c2ccncc2)c2ccc(OC(=O)c3ccncc3)cc2)cc1 |  |  | -8 | 18.4 µM (active) |
| CSc1ccc(S(=O)(=O)NC2CC2)cc1 | inactive |  | 1.23 |  |
| COc1ccc(C=O)cc1Oc1nc(Cl)ncc1F |  | 21.6% (inactive) | 5.61 |  |
| CSCC[C@H](NC(=O)Nc1cccc(C(F)(F)F)c1)C(=O)O |  |  | -1.65 | 14.6 µM (active) |
| O=C(CC(=O)N/N=C/c1ccc(Cl)cc1Cl)NCc1ccccc1 |  | 28.5% (inactive) | -3.68 |  |
| CCOC(=O)CSc1nc2ccccc2c(=O)n1CC1CCCO1 (stereo not given) |  | 10.9% (inactive) | 0.196 |  |
| CS(=O)(=O)N(CC(=O)N1CCN(c2ccccc2F)CC1)C1CCCCC1 |  | -6.61% (inactive) | -9.38 |  |
| CN1CCCC(C(=O)C(C#N)c2ccccc2)C1 (stereo not given) |  |  | -21.6 | 29.1 µM (active) |
| CCOc1ccc(S(=O)(=O)N/N=C(\C)C2CCCCC2)cc1 |  |  | -18.4 | 20.6 µM (active) |
| Cc1nnc(N/N=C/c2ccco2)n1N |  | -2.72% (inactive) | -14 |  |
| COCCn1ccc2c(OCC(=O)NCc3ccccc3)cccc2c1=O |  | -25.1% (inactive) | -6.52 |  |
| O=C(Nc1ccc(N2CCOCC2)cc1)c1ccc([N+](=O)[O-])o1 | inactive |  | -16.7 |  |
| CCOC(=O)C1CCN(CC(O)COCc2ccccc2)CC1 (stereo not given) |  | 10.2% (inactive) | 4.71 |  |
| O=C(Nc1ccc(F)cc1)C1CCCN(S(=O)(=O)c2ccc3[nH]c(=O)ccc3c2)C1 (stereo not given) |  | -12.6% (inactive) | 23.9 |  |
| C[C@@H]1CC[C@H](O)/C=C/C(=O)O[C@H](C)CC[C@H](O)/C=C/C(=O)O1 |  |  | -1.52 | 5.8 µM (active) |
| O=C(COc1ccc(Cl)cc1)N(Cc1ccco1)C1CCS(=O)(=O)C1 (stereo not given) | inactive |  | 5.12 |  |
